Source: PubChem
An excerpt weighted towards active compounds, which were near 5.7% of everything screened.
hcDAF12 agonist: activates DAF-12 receptor from parasite H. contortus | HEK293 hcDAF-12 lit1-tk-luc reporter, luminescence; 0% DMSO, 100% Δ7-dafachronic acid | activation, % at 6.8 µM | hit rate 1.4% among 370,000;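 active = activation above the mean of all tested compounds plus 3 SD, cut at about 5.5% in these data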;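 note: 100% = response to 3 µM Δ7-dafachronic acid high control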
ssDAF12 agonist: activators of S. stercoralis DAF-12 nuclear receptor; HEK293 ssDAF-12/GRIP1 lit1-tk-luc reporter, luminescence; % of 3 µM dafachronic acid response; activation, % at 6.8 µM; hit rate 1% among 370,000; AID 652126;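 active = activation above the mean over all tested compounds plus 3 SD, cut at about 0.9% in these data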;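 note: 0% = DMSO-only wells and 100% = 3 µM delta7-dafachronic acid wells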
hgDAF12 agonist: activates the H. glycines DAF-12 receptor ligand-binding domain. HEK293 GAL4-hgDAF12 UAS-luciferase reporter, agonist luminescence; normalized to butyrate control. activation, % at 6.8 µM. hit rate 1.8% among 370,000. AID 687014;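 active = activation above a cutoff set at the mean of all screened compounds plus 3 SD, cut at about 10% in these data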;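 note: 0% = DMSO wells and 100% = sodium butyrate wells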
DAX1 inh-1: DAX1 (NR0B1) inhibition, primary screen; HEK293T StAR-luciferase reporter, SF-1/DAX-1 repression relief; inhibition, % at 6.8 µM; hit rate 1.1% among 370,000; AID 652010;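 active = inhibition above the mean over all tested compounds plus 3 SD, cut at about 3.6% in these data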;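 note: 0% = DAX-1 cells with DMSO and 100% = cells lacking DAX-1 with DMSO; higher inhibition means more luminescence from relief of DAX-1 repression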
AHR activator: activators of human aryl hydrocarbon receptor | AHR-responsive luciferase reporter cells, luminescence | activation, % at 5 µM | AID 2796 | hit rate 2.5% among 320,000 | P35869; in the data active = activation above about 47%;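 note: 0% = vehicle wells and 100% = reference agonist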
DAX1 inh-2: inhibits human nuclear receptor DAX1. HEK293 Gal4-DAX1 luciferase reporter, luminescence. hit rate 0.99% among 340,000. inhibition, % at 6.75 µM;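 active = inhibition above the mean over all tested compounds plus 3 SD, cut at about 4.2% in these data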;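 note: 0% = DAX1-transfected cells with DMSO and 100% = empty-vector control cells with DMSO; inhibition shows as a rise in luminescence from relieved DAX1 repression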
Target sequence (P51843 207-470 limits assumed): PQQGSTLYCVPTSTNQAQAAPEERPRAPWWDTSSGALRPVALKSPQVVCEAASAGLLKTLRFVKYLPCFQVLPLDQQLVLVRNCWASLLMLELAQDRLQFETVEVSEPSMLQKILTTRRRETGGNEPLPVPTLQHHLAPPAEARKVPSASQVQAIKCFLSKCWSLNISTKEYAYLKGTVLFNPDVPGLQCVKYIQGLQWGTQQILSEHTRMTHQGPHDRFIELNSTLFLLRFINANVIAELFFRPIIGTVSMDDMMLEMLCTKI
hgDAF12 ag: hgDAF-12 agonism, confirmation assay. hit rate 80% among 3,300. shares compounds with hgDAF12 agonist. activation, % at 6.8 µM. HEK293 GAL4-hgDAF12 luciferase reporter, agonist mode; percent of butyrate response;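 active = mean activation over triplicate wells above the hit cutoff derived from the earlier primary screen, cut at about 11% in these data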;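 note: 0% = DMSO low control and 100% = 2 mM sodium butyrate high control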
LXR ag 2: counter-screen for DAF-12 agonists: agonists of human LXR-beta. shares compounds with hgDAF12 agonist. HEK293 Gal4-LXR luciferase reporter, 24 h. activation, % at 6.8 µM. 3,300 tested, under 10 active;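 active = mean activation of the triplicate above a set limit carried over from the primary screen, none filed active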
Active calls of the source: *; / = not tested or not shown; ! = not active in a repeat.

SMILES	hcDAF12 agonist	ssDAF12 agonist	hgDAF12 agonist	DAX1 inh-1	AHR activator	DAX1 inh-2	hgDAF12 ag	LXR ag 2
COc1cc(OC)cc(C(=O)O/N=C(\N)c2ccccn2)c1	2	0	13*	1	29	/	13*	0
CCc1ccccc1N(C(=O)c1snc(C(N)=O)c1N)C(C(=O)NCC1CCCO1)c1ccc(OC)c(OC)c1 (configuration not stated)	-4	-1	-1	-1	/	-3	/	/
Cc1nnc(SCC(=O)NCc2ccc(F)cc2)[nH]c1=O	1	-1	-1	0	-2	1	/	/
CC(=O)Nc1ccc(-c2csc(NCc3ccco3)n2)cc1	2	-1	15*	1	25	1	12*	0
CCCN(CC(=O)Nc1ccccc1C)C(=O)c1ccc(-c2ccc(C(C)=O)cc2)o1	/	/	/	/	10	-1	/	/
CC(=O)c1ccc(Nc2nc(C(N)Cc3ccc(Cl)cc3)cs2)cc1 (configuration not stated)	-1	-2	-3	0	/	/	/	/
CCc1ccc(NC(=O)Cc2ccc(-n3cccc3)cc2)cc1	-1	0	1	0	3	1	/	/
CN1CCCC1CCSc1ncccc1-c1nc2ccccc2[nH]1 (configuration not stated)	-1	-1	4	1	/	/	/	/
O=C1NC(=O)/C(=C\c2cn(Cc3ccccc3F)c3ccccc23)N1	0	-1	3	0	39	-1	/	/
O=C(Nc1ccc2ccccc2c1)c1cc(F)c(F)cc1Cl	0	0	10	3	-3	4	/	/
O=S(=O)(Nc1nc2ccccc2nc1N1CCN(c2ccccn2)CC1)c1ccc(Cl)cc1	0	-1	2	0	/	1	/	/
Cc1ccc(N2C(=O)c3ccc(N)cc3C2=O)cc1	4	1	16*	2	51*	0	16*	1
CC(C)(C)OC(=O)N1Cc2cc3ccccc3nc2C1	3	0	16*	3.6*	/	1	13*	1
CCOc1ccc(N2C(=O)c3ccccc3C2O)cc1 (configuration not stated)	4	0	20*	3.8*	19	2	9	0
O=C(NCCN1CCOCC1)c1cc(-c2ccccc2)on1	2	0	24*	0	12	2	23*	0
c1ccc(CSc2ccc(-c3ccccn3)nn2)nc1	3	0	16*	3	9	1	10	1
Cc1ccc(Nc2n[nH]c(=S)s2)cc1C	3	-1	18*	3.8*	/	3	11*	1
COc1ccc(OC)c(C2=NS(=O)(=O)N(C)C(C(=O)Nc3cccc(C(C)=O)c3)=C2)c1	-2	-1	0	-1	4	0	/	/
c1cc(-c2cc3cc(N4CCOCC4)ccc3o2)cs1	5	0	15*	3	5	4.8*	14*	1
O=C(N=C1N=C2C=CC(Br)=CN2Cc2ccccc21)c1ccc([N+](=O)[O-])cc1[N+](=O)[O-]	5	1.1*	14*	1	94*	1	14*	1
O=C(c1ccc(-c2cccc(Cl)c2Cl)o1)N1CCOCC1	4	0	17*	4.0*	16	2	16*	1
CCc1c(C)nc(N2CCOCC2)[nH]c1=O	-1	-1	1	0	-2	4	/	/
COc1ccc(NC(=O)c2cccc(OS(=O)(=O)N(C)C)c2)cc1	2	-1	17*	2	29	0	12*	1
O=C(Cn1nc(C(F)(F)F)cc1C1CC1)Nc1ccccc1F	-2	-1	0	0	0	0	/	/
O=C1CC(/C=C/c2ccc(Cl)cc2)=Nc2ccccc2N1	2	-1	17*	1	28	3	8	1
SMILES	hcDAF12 agonist	ssDAF12 agonist	hgDAF12 agonist	DAX1 inh-1	AHR activator	DAX1 inh-2	hgDAF12 ag	LXR ag 2
NS(=O)(=O)c1ccc(CCNC(=O)CCC(=O)c2cccs2)cc1	0	-1	-2	0	3	-1	/	/
O=C(/C=C/c1cc(Br)ccc1F)Nc1cccnc1	-2	-1	5	0	20	2	/	/
CC(=O)c1cccc(NC(=O)NCc2ccc3c(c2)OCO3)c1	-2	-1	0	-3	14	2	/	/
CC(=O)Nc1cccc(NC(C)=O)n1	0	-1	1	-1	1	-1	/	/
C/C(=N\Nc1nccnc1Cl)c1ccc(Br)cc1	5.8*	0	17*	2	/	1	6	0
NCCCn1c(C(=O)c2ccc(Cl)cc2)c2ccc([N+](=O)[O-])cc2[n+]1[O-]	-1	-1	-5	-2	41	2	/	/
Cc1cc(CNC(=O)c2ccc(C)c([N+](=O)[O-])c2)c2ccccc2n1	-1	-2	2	-2	4	1	/	/
OC1(Cc2ccn[nH]2)CCCCC1	/	/	/	/	0	/	/	/
C#CCN1C(=O)S/C(=C/c2cc(C)n(CC)c2C)C1=O	5	0	18*	3	6	1	20*	1
COc1ccc(-c2nc(C#N)c(NCc3ccco3)o2)cc1	-1	-1	16*	2	45	1	16*	0
O=C(/C=C/c1ccc([N+](=O)[O-])cc1)NCc1cccnc1	-1	-1	0	0	28	1	/	/
Cc1ccnc(NC(=O)c2ccc(Cl)s2)c1	/	/	/	/	9	2	/	/
CC(C)(C)c1ccc(NC(=O)Nc2ccc(F)cc2)cc1	3	0	15*	3.6*	8	/	15*	1
COC(=O)Nc1ccc2c(c1)N(C(=O)CCN1CCN3CCCC3C1)c1ccccc1CC2 (configuration not stated)	0	-1	18*!	0	1	0	-2	0
CC1=NN(C(N)=S)C(=O)C1N=Nc1ccc(S(N)(=O)=O)cc1 (configuration not stated)	-1	-2	-3	-1	0	1	/	/
Clc1cccc(NCc2nnc3n2CCCCC3)c1	-1	-1	0	0	0	0	/	/
COc1ccc(C(CNC(=O)c2oc3ccc(Cl)cc3c2C)N2CCCCC2)cc1 (configuration not stated)	0	-1	0	0	-1	0	/	/
Cc1ccsc1/C=C1\Oc2cc(O)ccc2C1=O	3	0	24*	4.5*	/	2	6	0
Cc1ccc(NC(=O)N2CCC(c3ccccc3)C2)cc1C (configuration not stated)	3	0	15*	3.6*	4	5.8*	19*	1
CN(c1ccccc1)S(=O)(=O)c1cccc(NC(=O)c2cc3ccccc3oc2=O)c1	5	1	16*	2	2	2	10	0
Cc1cc(C(=O)CSc2ncccn2)c(C)n1-c1cccc(F)c1	6.1*	2.3*	14*	4.3*	-2	2	15*	1
